In PubChem BioAssay (NCATS):
Several values for one entry are separate records, joined by “and”; a condition that tells them apart may be missing. Equal values may be shown once. Inconclusive results are not listed. Activity calls are given as the source filed them. Calls come from the whole dose curve; as a rule, active = well fitted inhibition curve with a large enough effect; inconclusive = small, poorly fitted or top-dose-only effect; inactive = flat fitted curve, though single readings scatter.

tested on: not listed separately; assay: qHTS Assay for Lipid Storage Modulators (AID 1519); details: Drosophila S3 cells, BODIPY lipid droplet/cell ratio, laser cytometry; measured here: lipid channel max response; cells loaded with oleic acid
In short: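 Cells seeded at 5,000 per well were treated with compounds over a concentration series and loaded with oleic acid (400 uM, as added). Lipid droplet fluorescence (488 nm excitation, 500-530 nm channel) was read by laser-scanning cytometry and normalized to 20 uM Triacsin C.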

Compound | max response
CNC(=O)[C@H]1O[C@@H](n2cnc3c(NCc4cccc(I)c4)ncnc32)[C@H](O)[C@H]1O | 56.8%
Cc1cn([C@H]2C[C@@H](N=[N+]=[N-])[C@@H](CO)O2)c(=O)[nH]c1=O | -8.16%
N.N.N.N.N.N.N.N.N.N.N.N.N.N.O.O.[Cl-].[Cl-].[Cl-].[Cl-].[Cl-].[Cl-].[Ru].[Ru].[Ru] | 45.1%
CN=C(N)NCCCC(N)C(=O)O (stereo not given) | -19.4%
COc1c2c(nc3ccccc13)OC(C(C)(O)CO)C2 (stereo not given) | -12.2%
CC(C)C1NC(=O)[C@H](CCCCN)NC(=O)[C@@H](Cc2c[nH]c3ccccc23)NC(=O)[C@H](Cc2ccc(O)cc2)NC(=O)[C@H](C)N(C)C(=O)[C@H](Cc2ccccc2)NC1=O (stereo not given in full) | 23%
O=C(Cc1ccc(Cl)c(Cl)c1)OCCN1CCCC1 | -0.355%
Cc1ccccc1N1CCN(S(=O)(=O)C[C@]23CCC(CC2NC(=O)[C@@H](N)CCS(C)(=O)=O)C3(C)C)CC1 (stereo not given in full) | -10.9%
NC(=O)C1=CN(C2OC(COP(=O)(O)OP(=O)(O)OC[C@H]3O[C@@H](n4cnc5c(N)ncnc54)[C@H](OP(=O)(O)O)[C@H]3O)C(O)C2O)C=CC1 (stereo not given in full) | -21.9%
CC(=O)[C@@]1(O)CC[C@H]2C3CCC4=CC(=O)CC[C@]4(C)C3CC[C@@]21C (stereo not given in full) | -12.4%
OC[C@H]1O[C@@H](n2cnc3c(NCCc4ccccc4)ncnc32)[C@H](O)[C@H]1O | -26.1%
NCCNC(=O)c1ccc(Cl)cc1 | 1.39% and 22.5%
Nc1nc(Nc2ccccc2)nc2c1ncn2[C@@H]1O[C@H](CO)[C@H](O)[C@H]1O | -24.2%
O=C(O)CC[C@H](NC(=O)c1ccccc1C(=O)O)C(=O)O | 31.2%
NCC1OC(O[C@@H]2[C@H](O)[C@@H](OC3C(O)C(N)CC(N)C3OC3OC(CO)C(O)C(O)C3N)O[C@@H]2CO)C(N)C(O)C1O (stereo not given in full) | -4.61%
C[C@]12CCC(=O)C=C1CC[C@@H]1C2[C@@H](O)C[C@@]2(C)[C@H]1CC[C@]2(O)C(=O)CO (stereo not given in full) | 2.14% and 9.17%
CN1C(=O)CCC1c1cccnc1 (stereo not given) | 10.6%
CC(=O)O[C@H]1C[C@@H]2CCC3C(CC[C@@]4(C)[C@H]3C[C@H]([N+]3(C)CCCCC3)[C@@H]4OC(C)=O)[C@@]2(C)C[C@@H]1[N+]1(C)CCCCC1 (stereo not given in full) | -31.3%
N=C(N)SCCc1cccc(CCSC(=N)N)c1 | -13.1%
Nc1nc(SCc2ccc([N+](=O)[O-])cc2)c2ncn([C@@H]3O[C@H](CO)[C@H](O)[C@H]3O)c2n1 | -38%

target: DNA repair nuclease/redox regulator APEX1 (Homo sapiens) (UniProt P27695); assay: qHTS Validation Assay for Inhibitors of the Human Apurinic/apyrimidinic Endonuclease 1 (APE1) (AID 1705; note: potency is the fitted concentration of half-maximal effect;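 for activity change, negative = inhibition: TAMRA fluorescence gain over two minutes as APE1 cuts a quenched THF abasic duplex; % is set by controls: 0 for no effect and ±100 for the full control effect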); details: purified APE1 endonuclease activity, fluorescence, titration; series mostly up to 57.1 µM; activity change, negative = inhibition: at the top concentration
In short: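 Endonuclease activity of human APE1 is followed as dequenching when the enzyme incises a tetrahydrofuran abasic site in a short duplex labelled 5'-TAMRA/3'-BHQ-2 (50 nM final), after 15 min enzyme–compound preincubation at room temperature.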

Sequence of DNA repair nuclease/redox regulator APEX1 (Homo sapiens) (P27695 whole entry, looked up): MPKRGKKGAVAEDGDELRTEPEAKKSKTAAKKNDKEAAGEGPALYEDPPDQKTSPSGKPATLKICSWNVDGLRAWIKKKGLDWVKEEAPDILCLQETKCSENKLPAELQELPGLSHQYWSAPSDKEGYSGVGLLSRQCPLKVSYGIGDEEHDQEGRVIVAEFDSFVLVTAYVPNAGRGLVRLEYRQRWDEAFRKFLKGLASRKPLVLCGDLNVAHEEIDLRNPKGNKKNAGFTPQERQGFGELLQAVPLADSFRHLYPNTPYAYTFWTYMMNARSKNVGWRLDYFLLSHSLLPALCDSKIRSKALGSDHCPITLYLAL

Compound | activity change, negative = inhibition | Potency
CNC(=O)[C@H]1O[C@@H](n2cnc3c(NCc4cccc(I)c4)ncnc32)[C@H](O)[C@H]1O | 7.42% (inactive) | –
CC(N)=NCCCC(N)C(=O)O (stereo not given) | -5.14% (inactive) | –
Cc1cn([C@H]2C[C@@H](N=[N+]=[N-])[C@@H](CO)O2)c(=O)[nH]c1=O | 4.47% (inactive) | –
N.N.N.N.N.N.N.N.N.N.N.N.N.N.O.O.[Cl-].[Cl-].[Cl-].[Cl-].[Cl-].[Cl-].[Ru].[Ru].[Ru] | – | 35.5 µM (active)
CN=C(N)NCCCC(N)C(=O)O (stereo not given) | -5.91% (inactive) | –
COc1c2c(nc3ccccc13)OC(C(C)(O)CO)C2 (stereo not given) | -5.05% (inactive) | –
CN1C2CC(OC(=O)C(CO)c3ccccc3)CC1C1OC12 (stereo not given) | 7.94% (inactive) | –
CC(C)C1NC(=O)[C@H](CCCCN)NC(=O)[C@@H](Cc2c[nH]c3ccccc23)NC(=O)[C@H](Cc2ccc(O)cc2)NC(=O)[C@H](C)N(C)C(=O)[C@H](Cc2ccccc2)NC1=O (stereo not given in full) | 4.79% (inactive) | –
NCCC(=O)NCCc1cnc[nH]1 | 6.67% (inactive) | –
O=C(Cc1ccc(Cl)c(Cl)c1)OCCN1CCCC1 | 4.05% (inactive) | –
Cc1ccccc1N1CCN(S(=O)(=O)C[C@]23CCC(CC2NC(=O)[C@@H](N)CCS(C)(=O)=O)C3(C)C)CC1 (stereo not given in full) | 0.448% (inactive) | –
NC(=O)C1=CN(C2OC(COP(=O)(O)OP(=O)(O)OC[C@H]3O[C@@H](n4cnc5c(N)ncnc54)[C@H](OP(=O)(O)O)[C@H]3O)C(O)C2O)C=CC1 (stereo not given in full) | -3.14% (inactive) | –
CC(=O)[C@@]1(O)CC[C@H]2C3CCC4=CC(=O)CC[C@]4(C)C3CC[C@@]21C (stereo not given in full) | 2.05% (inactive) | –
OC[C@H]1O[C@@H](n2cnc3c(NCCc4ccccc4)ncnc32)[C@H](O)[C@H]1O | 10% (inactive) | –
CCCCCCCCCCCCCCC/C=C/[C@@H](O)[C@H](NC(=O)CCCCCCCCCCCCC)OC (tested in a mixture with another compound) | -10% (inactive) | –
CNc1ncnc2c1ncn2[C@@H]1O[C@H](CO)[C@H](O)[C@H]1O | -5.15% (inactive) | –
NCCNC(=O)c1ccc(Cl)cc1 | -6.96% (inactive) | –
NC(=NCCC[C@H](N)C(=O)O)NO | 5.31% (inactive) | –
OC[C@H]1O[C@@H](n2cnc3c(Nc4ccccc4)ncnc32)[C@H](O)[C@H]1O | 9.77% (inactive) | –
N[C@H](Cc1ccc(O)c(O)c1)C(=O)O | – | 10 µM (active)
Nc1nc(Nc2ccccc2)nc2c1ncn2[C@@H]1O[C@H](CO)[C@H](O)[C@H]1O | 0.698% (inactive) | –
NC(=S)c1ccc[n+]([C@@H]2O[C@@H](COP(=O)([O-])OP(=O)(O)OC[C@H]3O[C@@H](n4cnc5c(N)ncnc54)[C@H](OP(=O)(O)O)[C@H]3O)C(O)C2O)c1 (stereo not given in full) | 5.73% (inactive) | –
O=C(O)CC[C@H](NC(=O)c1ccccc1C(=O)O)C(=O)O | 2.99% (inactive) | –
NCC1OC(O[C@@H]2[C@H](O)[C@@H](OC3C(O)C(N)CC(N)C3OC3OC(CO)C(O)C(O)C3N)O[C@@H]2CO)C(N)C(O)C1O (stereo not given in full) | 3.52% (inactive) | –
COc1cc(=O)n(C)c2c(OCC(O)C(C)(C)O)cccc12 (stereo not given) | 3.38% (inactive) | –
C[C@]12CCC(=O)C=C1CC[C@@H]1C2[C@@H](O)C[C@@]2(C)[C@H]1CC[C@]2(O)C(=O)CO (stereo not given in full) | 2.52% (inactive) | –
CN1C(=O)CCC1c1cccnc1 (stereo not given) | 6.1% (inactive) | –
CC(=O)O[C@H]1C[C@@H]2CCC3C(CC[C@@]4(C)[C@H]3C[C@H]([N+]3(C)CCCCC3)[C@@H]4OC(C)=O)[C@@]2(C)C[C@@H]1[N+]1(C)CCCCC1 (stereo not given in full) | -4.15% (inactive) | –
N=C(N)SCCc1cccc(CCSC(=N)N)c1 | -0.004% (inactive) | –
Nc1nc(SCc2ccc([N+](=O)[O-])cc2)c2ncn([C@@H]3O[C@H](CO)[C@H](O)[C@H]3O)c2n1 | -12% (inactive) | –
